Results filed as inconclusive are left out. A number with no mark means an inactive call. Activity calls are given as the source filed them. Calls follow the shape of the dose curve; as a rule, active = well fitted activation curve with a large enough effect; inconclusive = small, poorly fitted or top-dose-only effect; inactive = flat fitted curve, though single readings scatter.
Assay: Cell viability assay for measurement of the protective activity of small molecules against cell death caused by Zika virus infection in human astrocytoma cells
Details: SNB-19 Zika virus cytoprotection, ATP luminescence, 72 h; series mostly up to 46.1 µM; protection from virus-induced cell death: at the top concentration
Procedure, shortened: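 SNB-19 astrocytoma cells pre-treated with compounds for 1 h, then infected with ZIKV at 2 FFU/cell and incubated 72 h at 37 C. Viability read as ATP luminescence; percent inhibition of virus-induced viability loss calculated.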
In the case of `Cc1ccc(C(=O)c2ccc(CC(=O)O)n2C)cc1`, the “protection from virus-induced cell death” value is reported as 15.6%.
With `Cc1ccc(O)c(-n2nc3ccccc3n2)c1` the “protection from virus-induced cell death” value was -2.26%.
In the case of `CC(=O)Nc1ccc([C@H](C)C(=O)Nc2ncc(C(C)C)s2)cc1`, the Potency is reported as 6.15 µM (active).
With `Cc1cccc(C#Cc2ccccc2)n1` the “protection from virus-induced cell death” value was -5.24%.
In the case of `CCC(C(=O)O)c1ccc(N2Cc3ccccc3C2=O)cc1` (centres undefined), the “protection from virus-induced cell death” value is reported as -4.15%.
In the case of `N[C@H](CSC(c1ccccc1)(c1ccccc1)c1ccccc1)C(=O)O`, the “protection from virus-induced cell death” value is reported as 4.41%.
In the case of `NC(N)=NN=C(/C=C/c1ccc([N+](=O)[O-])o1)/C=C/c1ccc([N+](=O)[O-])o1`, the “protection from virus-induced cell death” value is reported as -21.8%.
With `CO[C@H]1C(=O)[C@]2(C)[C@@H](OC)C[C@H]3OC[C@@]3(OC(C)=O)[C@H]2[C@H](OC(=O)c2ccccc2)[C@]2(O)C[C@H](OC(=O)[C@H](O)[C@@H](NC(=O)OC(C)(C)C)c3ccccc3)C(C)=C1C2(C)C` the “protection from virus-induced cell death” value was -12.5%.
In the case of `Cc1csc(NC(=O)c2sc3nc4c(c(C(F)(F)F)c3c2N)CCC4)n1`, the “protection from virus-induced cell death” value is reported as -15%.
For `Clc1ccccc1-c1nc(-c2ccncc2)no1`, the “protection from virus-induced cell death” value was -3.86%.
In the case of `COc1cc2nc(N3CCN(C(=O)C4CCCO4)CC3)nc(N)c2cc1OC` (centres undefined), the “protection from virus-induced cell death” value is reported as -1.91%.
In the case of `O=C1c2ccccc2-[n+]2ccc3c([nH]c4ccccc43)c21`, the “protection from virus-induced cell death” value is reported as -21%.
In the case of `O=c1cc(-c2ccccc2)oc2cc(O)cc(O)c12`, the “protection from virus-induced cell death” value is reported as -4.33%.
For `O=c1c(-c2ccc(O)cc2)coc2cc(OC3O[C@H](CO)[C@H](O)[C@H](O)[C@H]3O)cc(O)c12` (some centres undefined), the “protection from virus-induced cell death” value was 8.55%.
With `CN(C)c1ccc(C(=C2C=CC(=[N+](C)C)C=C2)c2ccccc2)cc1` the “protection from virus-induced cell death” value was -19.4%.
For `CCC(C)SSc1ncc[nH]1` (centres undefined), the Potency was 24.5 µM (active).
With `C/C(=N\O)c1ccc(OCC(=O)N2CCCCC2)cc1` the “protection from virus-induced cell death” value was -12.8%.
In the case of `CCCC(=O)OC[C@@H](OC(=O)CCC)[C@@H](OC(=O)CCC)[C@H](Cn1c2nc(=O)[nH]c(=O)c-2nc2cc(C)c(C)cc21)OC(=O)CCC`, the “protection from virus-induced cell death” value is reported as 6.76%.
In the case of `Cc1cc(O)c2ccccc2c1O`, the “protection from virus-induced cell death” value is reported as -17.9%.
In the case of `CC(=O)Oc1ccccc1C(=O)Nc1ncc([N+](=O)[O-])s1`, the Potency is reported as 31.6 µM (active).
With `Nc1c(S(=O)(=O)O)cc(Nc2ccc(Nc3nc(Cl)nc(Nc4ccc(S(=O)(=O)O)cc4)n3)c(S(=O)(=O)O)c2)c2c1C(=O)c1ccccc1C2=O` the “protection from virus-induced cell death” value was -1.96%.
For `Cc1nc(N)sc1-c1ccnc(Nc2ccc(N3CCOCC3)cc2)n1`, the “protection from virus-induced cell death” value was 22%.
With `O=C(CS)Nc1ccccc1` the “protection from virus-induced cell death” value was -2.47%.
For `Nc1nc2ccc([N+](=O)[O-])cc2s1`, the “protection from virus-induced cell death” value was 9.51% [at 88.3 µM].
With `COc1cc2nc(-c3ccc(N4CCN(C)CC4)cc3)nc(NCCN3CCOCC3)c2cc1OC` the Potency was 1.95 µM (active).
With `C[C@@H](O[C@H]1OCCN(Cc2n[nH]c(=O)[nH]2)[C@@H]1c1ccc(F)cc1)c1cc(C(F)(F)F)cc(C(F)(F)F)c1` the “protection from virus-induced cell death” value was 2.59%.
With `COc1ccc(-c2cc(=O)c3c(O)cc(O)cc3o2)cc1O` the “protection from virus-induced cell death” value was 10.6%.
With `Nc1ccc(-c2ccc3ccccc3n2)cc1` the “protection from virus-induced cell death” value was -18.9%.
For `O=C1C[C@@H](c2ccc(O)cc2)Oc2cc(O)cc(O)c21`, the “protection from virus-induced cell death” value was -7.24%.
With `Nc1ccc2c(c1)CN1C(=O)c3ccccc3C1=N2` the “protection from virus-induced cell death” value was -13.3% [at 23.8 µM].
For `CC(O)=C(C#N)C(=O)Nc1ccc(C(F)(F)F)cc1`, the “protection from virus-induced cell death” value was -10%.
With `CCN(CC)c1ccc(C(=C2C=CC(=[N+](CC)CC)C=C2)c2cc(S(=O)(=O)O)ccc2S(=O)(=O)[O-])cc1` the “protection from virus-induced cell death” value was -9.19%.
With `CC1(C)Cc2c(sc(NC(=S)NC(=O)c3ccccc3)c2C(=O)O)CO1` the “protection from virus-induced cell death” value was 10.2%.
In the case of `N#CC1(c2ccc(NC(=O)c3cccnc3NCc3ccncc3)cc2)CCCC1`, the “protection from virus-induced cell death” value is reported as 6.68%.
